Laboratory results: PubChem BioAssay (Tox21)
Records with an inconclusive call do not appear. Active and inactive are the calls of the source. Unless noted, calls come from the whole dose curve; as a rule, active = well fitted curve in the direction sought with a large enough effect in the repeat runs; inconclusive = weak or mixed curves; inactive = no such curve, though single readings can be large; an effect the other way counts as inactive or inconclusive.

Columns and labels:
[1] = qHTS assay to test for compound auto fluorescence at 535 nm (green) in HEK293 cells (AID 720680)
[2] = qHTS assay to test for compound auto fluorescence at 460 nm (blue) in HEK293 cell free culture (AID 720681)
Outline: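 Compounds were added to cell-free DMEM with 10% FBS and fluorescence read directly. The blue channel used 405 nm excitation and 460 nm emission, with triamterene as the reference fluorophore.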

[3] = qHTS assay to test for compound auto fluorescence at 535 nm (green) in HEK293 cell free culture (AID 720682)
Outline: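 Intrinsic compound fluorescence is measured in culture medium containing 10% FBS, with excitation at 485 nm and detection at 535 nm, referenced to fluorescein.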

[4] = qHTS assay to test for compound auto fluorescence at 590 nm (red) in HEK293 cell free culture (AID 720683)
Outline: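 Cell-free wells of DMEM with 10% FBS received compound, and intrinsic fluorescence was read at excitation/emission 540/590 nm. Values expressed as equivalence to Rose Bengal sodium.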

[5] = qHTS assay to test for compound auto fluorescence at 590 nm (red) in HepG2 cell free culture (AID 720684)
Outline: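 Auto fluorescence equivalency versus Rose Bengal sodium, red channel Ex/Em 540/590 nm; compounds in cell-free MEM/10% FBS; DMSO vehicle control.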

[6] = qHTS assay to test for compound auto fluorescence at 460 nm (blue) in HepG2 cell free culture (AID 720685)
Outline: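 Cell-free plates of MEM plus 10% FBS received 23 nL compound or DMSO vehicle; blue-channel (405/460 nm) intensity scored against triamterene as reference fluorophore.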

[7] = qHTS assay to test for compound auto fluorescence at 535 nm (green) in HepG2 cell free culture (AID 720686)
[8] = qHTS assay to test for compound auto fluorescence at 460 nm (blue) in HepG2 cells (AID 720687)
Outline: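 HepG2 cells in MEM with 10% FBS, attached overnight at 37 C, were exposed to compound or DMSO for 1 hr at 37 C, 5% CO2. Blue fluorescence was read at 405/460 nm, with triamterene as reference fluorophore.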

[9] = target: Glucocorticoid receptor (Homo sapiens) (UniProt P04150); experiment: qHTS assay to identify small molecule agonists of the glucocorticoid receptor (GR) signaling pathway (AID 720691; active = well fitted activation curve with a large enough effect in the signal ratio in the repeat runs, not every such curve was filed as active; the % refers to the signal ratio; note: potency is the fitted concentration of half-maximal effect)
Sequence of Glucocorticoid receptor (Homo sapiens) (P04150 whole entry, looked up): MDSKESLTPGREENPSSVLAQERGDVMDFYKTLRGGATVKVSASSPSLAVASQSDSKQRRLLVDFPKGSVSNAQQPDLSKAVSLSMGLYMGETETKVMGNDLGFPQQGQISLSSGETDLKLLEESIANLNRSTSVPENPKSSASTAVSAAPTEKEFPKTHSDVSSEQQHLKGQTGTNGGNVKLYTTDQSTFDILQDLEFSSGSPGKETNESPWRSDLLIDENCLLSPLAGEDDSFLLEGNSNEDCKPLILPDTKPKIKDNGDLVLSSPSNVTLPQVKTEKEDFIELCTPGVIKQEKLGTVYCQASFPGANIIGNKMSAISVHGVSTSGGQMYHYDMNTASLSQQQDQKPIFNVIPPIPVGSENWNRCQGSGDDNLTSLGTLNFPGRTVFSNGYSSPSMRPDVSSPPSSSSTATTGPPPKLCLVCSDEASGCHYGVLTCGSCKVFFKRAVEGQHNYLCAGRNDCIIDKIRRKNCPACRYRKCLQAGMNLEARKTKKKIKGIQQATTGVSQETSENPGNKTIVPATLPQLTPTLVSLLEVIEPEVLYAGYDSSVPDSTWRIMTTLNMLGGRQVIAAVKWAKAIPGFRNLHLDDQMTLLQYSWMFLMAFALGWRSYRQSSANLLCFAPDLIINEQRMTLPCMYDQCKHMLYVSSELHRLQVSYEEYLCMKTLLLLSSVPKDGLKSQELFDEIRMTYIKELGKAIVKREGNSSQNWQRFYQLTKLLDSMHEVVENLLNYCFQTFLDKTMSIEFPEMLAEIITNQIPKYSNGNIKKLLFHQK
Outline: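 Cells: GR-bla HeLa, endogenous GR with stably integrated GRE-beta-lactamase reporter. Treatment 18 h, 37 C, compounds delivered in DMSO. Detection via LiveBLAzer B/G FRET substrate, 2 h RT, fluorescence intensity.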

[10] = qHTS assay for identifying genotoxic compounds that show differential cytotoxicity against isogenic chicken DT40 cell lines with known DNA damage response pathways - Rad54/Ku70 mutant cell line (AID 743015); note: nearly all actives have a fitted effect of over 60% in size; note: potency is the fitted concentration of half-maximal effect
[11] = qHTS assay to identify small molecule antagonists of the thyroid receptor (TR) signaling pathway - cell viability counter screen (AID 743064); note: nearly all actives have a fitted effect of over 50% in size; note: potency is the fitted concentration of half-maximal effect
Outline: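 Same-well viability check: GH3.TRE-Luc cells stimulated with 1 nM T3 alongside test compound for 23.5 h, followed by CellTiter-Fluor fluorescence.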

[12] = qHTS assay to identify small molecule antagonists of the thyroid receptor (TR) signaling pathway (AID 743065); note: nearly all actives have a fitted effect of over 55% in size; note: potency is the fitted concentration of half-maximal effect
Outline: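 GH3.TRE-Luc rat pituitary cells (two TREs driving luciferase) were dosed with compound, then stimulated with 1 nM T3 (final) for 23.5 h at 37 C. ONE-Glo luminescence was the read-out, with CellTiter-Fluor fluorescence as the cytotoxicity counter-screen.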

[13] = qHTS assay to identify small molecule antagonists of the glucocorticoid receptor (GR) signaling pathway - cell viability counter screen (AID 720693); note: nearly all actives have a fitted effect of over 55% in size
[14] = qHTS assay for identifying genotoxic compounds that show differential cytotoxicity against isogenic chicken DT40 cell lines with known DNA damage response pathways - wild type cell line (AID 743012); note: nearly all actives have a fitted effect of over 60% in size; note: potency is the fitted concentration of half-maximal effect
Outline: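 Luminescent ATP viability signal (CellTiter-Glo, 30 min RT) recorded after wild type DT40 cells were incubated with compounds for 40 h at 37 C/5% CO2.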

[15] = qHTS assay for identifying genotoxic compounds that show differential cytotoxicity against isogenic chicken DT40 cell lines with known DNA damage response pathways - Rev3 mutant cell line (AID 743014); note: nearly all actives have a fitted effect of over 55% in size; note: potency is the fitted concentration of half-maximal effect
[16] = qHTS assay to identify small molecule antagonists of the androgen receptor (AR) signaling pathway - cell viability counter screen (AID 743033; note: nearly all actives have a fitted effect of over 45% in size)
[17] = qHTS assay to identify small molecule antagonists of the androgen receptor (AR) signaling pathway using the MDA cell line - cell viability counter screen (AID 743041; note: nearly all actives have a fitted effect of over 45% in size)
Outline: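 Compound exposure lasted 16 h at 37C in MDA-kb2 AR-luc cells stimulated with R1881. Protease-based CellTiter-Fluor reagent was applied for the final 30 min and fluorescence measured.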

[18] = target: Androgen receptor (Homo sapiens) (UniProt P10275); experiment: qHTS assay to identify small molecule agonists of the androgen receptor (AR) signaling pathway (AID 743036; active = well fitted activation curve with a large enough effect in the signal ratio in the repeat runs, with a control signal flat, not every such curve was filed as active; the % refers to the signal ratio)
Sequence of Androgen receptor (Homo sapiens) (P10275 whole entry, looked up): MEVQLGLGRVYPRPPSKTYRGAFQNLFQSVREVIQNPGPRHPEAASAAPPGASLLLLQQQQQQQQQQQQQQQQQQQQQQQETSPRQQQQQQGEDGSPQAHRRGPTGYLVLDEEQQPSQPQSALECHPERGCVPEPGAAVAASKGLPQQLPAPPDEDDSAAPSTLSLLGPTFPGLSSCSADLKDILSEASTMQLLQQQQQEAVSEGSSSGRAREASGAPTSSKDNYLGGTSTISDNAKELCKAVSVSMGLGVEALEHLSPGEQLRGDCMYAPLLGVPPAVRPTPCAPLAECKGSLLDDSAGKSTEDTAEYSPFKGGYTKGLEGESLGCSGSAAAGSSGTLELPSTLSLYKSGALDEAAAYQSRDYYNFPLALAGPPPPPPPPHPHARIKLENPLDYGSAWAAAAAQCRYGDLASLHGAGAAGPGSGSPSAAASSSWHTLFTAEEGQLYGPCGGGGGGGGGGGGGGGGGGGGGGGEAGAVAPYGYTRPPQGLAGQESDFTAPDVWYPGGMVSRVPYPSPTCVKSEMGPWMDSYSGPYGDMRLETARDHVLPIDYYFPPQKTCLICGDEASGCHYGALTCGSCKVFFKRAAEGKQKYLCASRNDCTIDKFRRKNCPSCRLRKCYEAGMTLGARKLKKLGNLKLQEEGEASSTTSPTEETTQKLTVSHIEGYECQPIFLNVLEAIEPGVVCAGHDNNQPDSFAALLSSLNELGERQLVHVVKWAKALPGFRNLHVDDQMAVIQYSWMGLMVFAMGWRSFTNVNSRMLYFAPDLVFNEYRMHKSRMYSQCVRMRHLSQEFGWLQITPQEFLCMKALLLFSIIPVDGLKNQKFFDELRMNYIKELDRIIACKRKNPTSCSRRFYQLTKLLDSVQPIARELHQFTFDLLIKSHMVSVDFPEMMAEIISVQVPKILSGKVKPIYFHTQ
Outline: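 Agonist activity was scored by beta-lactamase reporter fluorescence in stably transfected HEK293 cells exposed to compounds for 16 h at 37C and 5% CO2. Substrate loading took 2 h at room temperature.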

[19] = target: Androgen receptor (Homo sapiens) (UniProt P10275); experiment: qHTS assay to identify small molecule agonists of the androgen receptor (AR) signaling pathway using the MDA cell line (AID 743040; note: nearly all actives have a fitted effect of over 20% in size)
Outline: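 Testing was done with the MDA-kb2 AR-luc line, a human breast carcinoma stably transfected with MMTV-luciferase containing AR and GR response elements. Cells were exposed 16 h at 37C before ONE-Glo luminescence detection.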

[20] = target: Glucocorticoid receptor (Homo sapiens) (UniProt P04150); experiment: qHTS assay to identify small molecule antagonists of the glucocorticoid receptor (GR) signaling pathway (AID 720692; active = well fitted inhibition curve with a large enough effect in the signal ratio in the repeat runs, not every such curve was filed as active; the % refers to the signal ratio)
Outline: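 Quantitative HTS in antagonist format: HeLa cells expressing endogenous GR and a stably integrated GRE-bla reporter, stimulated with 5 nM dexamethasone (final) alongside test compounds for 18 h.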
% is set by controls: 0 for no effect and ±100 for the full control effect.

CCc1nn(C2CCCCC2)c2cc(C3(C#N)CCC(C(=O)O)CC3)ccc12 (stereo unspecified)
active: Potency [10] 61.1 µM | Potency [11] 34.4 µM | Potency [12] 61.1 µM
inactive: outcome [1] | Potency [2] | outcome [3] | outcome [4] | outcome [5] | Potency [6] | outcome [7] | Potency [8] | Potency [9]

CCOc1ccc2[nH]cc(C(=O)NCc3ccccc3)c(=O)c2n1
inactive: outcome [1] | Potency [2] | outcome [3] | outcome [4] | outcome [5] | Potency [6] | outcome [7] | Potency [8] | Potency [13]
active: Potency [14] 43.3 µM | Potency [15] 48.6 µM | Potency [10] 24.3 µM

COc1ccc([C@@H]2Sc3ccccc3N(CCN(C)C)C(=O)[C@@H]2OC(C)=O)cc1
active: Potency [11] 23.7 µM
inactive: outcome [1] | Potency [2] | outcome [3] | outcome [4] | outcome [5] | Potency [6] | outcome [7] | Potency [8] | Potency [9] | Potency [13] | Potency [16] | Potency [17]

Cc1ccc(O)c([C@H](CCN(C(C)C)C(C)C)c2ccccc2)c1
inactive: outcome [1] | Potency [2] | outcome [3] | outcome [4] | outcome [5] | Potency [6] | outcome [7] | Potency [8] | Potency [9] | Potency [13] | Potency [16] | Potency [17]
active: Potency [14] 26.6 µM | Potency [11] 11.9 µM | Potency [12] 26.6 µM

O=CNc1ccccc1
inactive: outcome [1] | Potency [2] | outcome [3] | outcome [4] | outcome [5] | Potency [6] | outcome [7] | Potency [8] | Potency [9] | Potency [13] | Potency [14] | Potency [10] | Potency [16] | Potency [17] | Potency [11] | Potency [12]

CC(C)(C)c1ccc(S)cc1
inactive: outcome [1] | Potency [2] | outcome [3] | outcome [4] | outcome [5] | Potency [6] | outcome [7] | Potency [8] | Potency [9] | Potency [13] | Potency [16] | Potency [17] | Potency [12]

C[C@H](CCC(=O)O)[C@H]1CC[C@H]2[C@@H]3[C@H](O)C[C@@H]4C[C@H](O)CC[C@]4(C)[C@H]3CC[C@]12C
inactive: outcome [1] | Potency [2] | outcome [3] | outcome [4] | outcome [5] | Potency [6] | outcome [7] | Potency [8] | Potency [13] | Potency [14] | Potency [15] | Potency [10] | Potency [16] | Potency [17] | Potency [11] | Potency [12]

CCCCOC(=O)c1ccccc1C(=O)OCC(CC)CCCC (stereo unspecified)
inactive: outcome [1] | Potency [2] | outcome [3] | outcome [4] | outcome [5] | Potency [6] | outcome [7] | Potency [8] | Potency [9] | Potency [13] | Potency [14] | Potency [10] | Potency [16] | Potency [17] | Potency [11] | Potency [12]

CN1CCC[C@@H]1c1cccnc1
inactive: outcome [1] | Potency [2] | outcome [3] | outcome [4] | outcome [5] | Potency [6] | outcome [7] | Potency [8] | Potency [13] | Potency [14] | Potency [15] | Potency [10] | Potency [16] | Potency [17] | Potency [11]

COc1ccc(C(C)=O)cc1
inactive: outcome [1] | Potency [2] | outcome [3] | outcome [4] | outcome [5] | Potency [6] | outcome [7] | Potency [8] | Potency [13] | Potency [14] | Potency [15] | Potency [10] | Potency [16] | outcome [18] | Potency [19] | Potency [17] | Potency [12]

CC(C)(C)c1cc(O)c(C(C)(C)C)cc1O
inactive: outcome [1] | Potency [2] | outcome [3] | outcome [4] | outcome [5] | Potency [6] | outcome [7] | Potency [8] | Potency [9] | outcome [18] | Potency [19]
active: Potency [14] 12.2 µM | Potency [15] 13.7 µM | Potency [10] 13.7 µM | Potency [11] 48.6 µM

CCC(C)N(C)C(=O)c1cc2ccccc2c(-c2ccccc2Cl)n1 (stereo unspecified)
inactive: outcome [1] | Potency [2] | outcome [3] | outcome [4] | outcome [5] | Potency [6] | Potency [8] | Potency [13] | Potency [16] | outcome [18] | Potency [19] | Potency [17]
active: Potency [14] 15.7 µM | Potency [15] 14 µM | Potency [10] 14 µM | Potency [12] 35.2 µM

SC1CCCC1
inactive: outcome [1] | Potency [2] | outcome [3] | outcome [4] | outcome [5] | Potency [6] | outcome [7] | Potency [8] | Potency [13] | Potency [14] | Potency [15] | Potency [10] | Potency [16] | Potency [11] | Potency [12]

CCCCc1cc2ccccc2c(OCCN(C)C)n1
inactive: fluorescence, % of fluorescein [1] -0.0691% [at 18.6 µM] | fluorescence, % of fluorescent control [2] -0.0502% [at 18.6 µM] | activity change [3] -0.13% [at 18.6 µM] | fluorescence, % of fluorescent control [4] 0.0019% [at 18.6 µM] | fluorescence, % of Rose Bengal [5] 0.586% [at 18.6 µM] | fluorescence, % of fluorescent control [6] -0.0015% [at 18.6 µM] | fluorescence, % of fluorescent control [8] -0.0043% [at 18.6 µM] | Potency [13] | Potency [16] | Potency [17]
active: Potency [9] 1.02 µM | Potency [14] 6.39 µM | Potency [15] 9.02 µM | Potency [11] 8.04 µM | Potency [12] 9.02 µM

CCCCCc1ccc(N)cc1
inactive: outcome [1] | Potency [2] | outcome [3] | outcome [4] | outcome [5] | Potency [6] | outcome [7] | Potency [8] | Potency [13] | Potency [14] | Potency [11]

Cn1c(N)nc2nc[nH]c2c1=O
inactive: outcome [1] | Potency [2] | outcome [3] | outcome [4] | outcome [5] | Potency [6] | Potency [8] | Potency [9] | Potency [20] | Potency [13] | Potency [15] | Potency [16] | Potency [11] | Potency [12]
